Measurements from PubChem BioAssay (NCATS).
Inconclusive results are not listed. Unmarked numbers belong to inactive results. Activity calls are given as the source filed them. The call rests on the fitted dose curve; in most records, active means well fitted cell-killing curve with a large enough effect; inconclusive means small, poorly fitted or top-dose-only effect, or effect the other way; inactive means no such curve, though single readings can be large or run the other way.

test: Quantitative High-Throughput drug screen in 47 multiple myeloma cell lines against the NCATS MIPE library collection: ARP1_JJKsccF8 cell viability assay (AID 1918928; further: nearly all actives have a fitted effect of over 40% in size); details: ARP1 myeloma cells viability, CellTiter-Glo ATP, 48 h; series mostly up to 45.8 µM; viability: at the top concentration
Text: PI: Beverly A. Mock Ph.D.
Laboratory of Cancer Biology and Genetics,
Center for Cancer Research, National Cancer Institute,
National Institute of Health, Bethesda, Maryland
Drug resistance and disease progression are common in multiple myeloma (MM) patients, underscoring the need for new therapeutic combinations. […] We hypothesized that effective combinations would reduce MYC expression and enhance p16 activity. […] These preclinical data identify potentially useful drug combinations for evaluation in drug-resistant MM and reveal potential mechanisms of combined drug sensitivity.
Described herein is the primary MIPE qHTS used to cherrypick compounds. Validated compounds were then further tested for potential synergistic activiy.
[1] Peat TJ, Gaikwad SM, Dubois W, Gyabaah-Kessie N, Zhang S, Gorjifard S, Phyo Z, Andres M, Hughitt VK, Simpson RM, Miller MA, Girvin AT, Taylor A, Williams D, D'Antonio N, Zhang Y, Rajagopalan A, Flietner E, Wilson K, Zhang X, Shinn P, Klumpp-Thomas C, McKnight C, Itkin Z, Chen L, Kazandijian D, Zhang J, Michalowski AM, Simmons JK, Keats J, Thomas CJ, Mock BA. Drug combinations identified by high-throughput screening promote cell cycle transition and upregulate Smad pathways in myeloma. Cancer Lett. 2023 Aug 1;568:216284. doi: 10.1016/j.canlet.2023.216284. Epub 2023 Jun 24. PMID: 37356470; PMCID: PMC10408729.
SEQUENCE No. (e.g., 1, 2, 3, etc.); […] (e.g., Cells, Incubation, Reagent, etc.); VALUE and DESCRIPTION.
1; Cells; 5 uL; white, solid bottom 1536-well Greiner assay plate.
2; Compounds; 23 nL; Kalypsis pin tool (Wako USA) equipped with a 1536-well pin head to transfer to the assay plates.
3; Incubation; 48 hours; 37C incubation.
4; Reagent;5uL; CellTiter Glo (Promega).
5; Detector; 425V; Luminescence; Viewlux PerkinElmer.
NOTES (numbers refer to Sequence numbers above)
1. The cell-based screening methods employed in this study were like those previously published. Briefly, the corresponding myeloma cell lines were screened in 1,536-well plates with 500 cells, 5-uL per well for inhibition of cell viability (assessed by measuring ATP levels with CellTiterGlo).
2. NCATS MIPE 4.0 library of approved and investigational drugs were added using the Kalypsis pin tool. Wells treated with DMSO only for 100% viability and media only cells for 0% viability were used as controls.
3. The assay plates were covered and incubated for 48 hours in a 37C, 5% CO2 incubator with controlled humidity.
4. After 48 hours, CellTilter-GloTM luminescent substrate mix (Promega) reagent was added to the assay plate and plates we incubated for 5 min at room temperature.
5. Signal was measured as median relative luminescence units on a ViewLux (PerkinElmer) multiplate reader.
[1] Heske CM, Davis MI, Baumgart JT, Wilson K, Gormally MV, Chen L, Zhang X, Ceribelli M, Duveau DY, Guha R, Ferrer M, Arnaldez FI, Ji J, Tran HL, Zhang Y, Mendoza A, Helman LJ, Thomas CJ. Matrix Screen Identifies Synergistic Combination of PARP Inhibitors and Nicotinamide Phosphoribosyltransferase (NAMPT) Inhibitors in Ewing Sarcoma. Clin Cancer Res. 2017 Dec 1;23(23):7301-7311. doi: 10.1158/1078-0432.CCR-17-1121. Epub 2017 Sep 12. PMID: 28899971; PMCID: PMC6636827.
Potency means the concentration at half of the fitted maximal effect.

Structure (SMILES) | viability | Potency
Cc1ccc(C(C)(O)c2nc3ccccc3s2)c(C)c1 (stereo not given) | 83.7% | –
CC1(C)CCC2=C(O1)c1ccccc1C(=O)C2=O | – | 18.7 µM (active)
COc1ccc(-c2coc3cc(O)ccc3c2=O)cc1 | 99.5% | –
COc1cc(NC(=O)c2ccc(-c3ccc(Cl)cc3)o2)cc(OC)c1 | 114% | –
CCOC(=O)O[C@]1(C(=O)OCCl)CC[C@@H]2[C@H]3CCC4=CC(=O)C=C[C@]4(C)[C@@H]3[C@@H](O)C[C@@]21C | – | 0.0372 µM (active)
C=C1C(=O)OC2C=C(C)CCC=C(C)CCC12 (stereo not given) | – | 20.9 µM (active)
N[C@H](CSC(c1ccccc1)(c1ccccc1)c1ccccc1)C(=O)O | – | 13.2 µM (active)
NC[C@@H]1O[C@@H](O[C@H]2[C@@H](O)[C@H](O[C@@H]3[C@@H](O)[C@@H](N)C[C@H](N)[C@H]3O[C@H]3O[C@H](CN)[C@@H](O)[C@@H](O)[C@H]3N)O[C@H]2CO)[C@H](N)[C@@H](O)[C@@H]1O | 93.4% | –
COc1cc2ncnc(Nc3ccc(F)c(Cl)c3)c2cc1OCCCN1CCOCC1 | – | 48.1 µM (active)
Cc1nc(N)sc1-c1ccnc(Nc2ccc(N3CCOCC3)cc2)n1 | – | 8.33 µM (active)
Cc1ccccc1C(C(=O)NC1CCCCC1)N(C(=O)Cn1ccnc1C)c1cccc(F)c1 (stereo not given) | 95% | –
CC(C)(C)c1cc(C(=O)O)c(NC(=O)Nc2ccc3[nH]ncc3c2)s1 | 89.8% | –
CO[C@H]1C(=O)[C@]2(C)[C@@H](OC)C[C@H]3OC[C@@]3(OC(C)=O)[C@H]2[C@H](OC(=O)c2ccccc2)[C@]2(O)C[C@H](OC(=O)[C@H](O)[C@@H](NC(=O)OC(C)(C)C)c3ccccc3)C(C)=C1C2(C)C | 10.5% | –
COc1cc2nc(-c3ccc(N4CCN(C)CC4)cc3)nc(NCCN3CCOCC3)c2cc1OC | – | 0.059 µM (active)
O=C(O)C(O)Cc1ccc(O)c(O)c1 (stereo not given) | – | 23.5 µM (active)
O=C(Nc1cc(Cl)cc2c1[nH]c1cnccc12)c1cccnc1 | – | 13.2 µM (active)
N[C@@]1(C(=O)O)CS(=O)(=O)[C@H]2[C@H](C(=O)O)[C@H]21 | 85.2% | –
CC(=O)OC1C(C)OC(Oc2c(-c3ccc(O)cc3)oc3cc(O)cc(O)c3c2=O)C(O)C1OC(C)=O (stereo not given) | 113% | –
C=C1C(=O)[C@@]23C(CC[C@@H]1[C@H]2O)[C@@]12CO[C@]3(O)[C@@H](O)[C@@H]1C(C)(C)CC[C@@H]2O (stereo not given in full) | – | 5.9 µM (active)
Cc1ccc(F)c(NC(=O)Nc2ccc(-c3cccc4[nH]nc(N)c34)cc2)c1 | – | 26.4 µM (active)

Structure (SMILES) | viability | Potency
Nc1ncnc2c1ncn2[C@@H]1O[C@H](CO)C[C@@H]1O | 96.4% | –
NC1CCC(Nc2nc(Nc3ccc(C(=O)N4CCCCC4)cc3)c3ncn(-c4cccc(F)c4)c3n2)CC1 (stereo not given) | 92.1% | –
CN1C[C@H]2c3ccccc3Oc3ccc(Cl)cc3[C@@H]2C1 | 81.5% | –
CCC(=O)NC[C@H](Cc1ccc(OCCc2nc(-c3ccccc3)oc2C)cc1)NC(C)=CC(=O)c1ccc(C(F)(F)F)cc1 | – | 23.5 µM (active)
CC(C)=CC[C@@H](O)C1=CC(=O)c2c(O)ccc(O)c2C1=O | – | 1.32 µM (active)
Nc1ncnc2ccccc12 | 101% | –
N#CC1(c2ccc(NC(=O)c3cccnc3NCc3ccncc3)cc2)CCCC1 | 74.9% | –
O=C1NC(=O)C(=Cc2ccc3nccnc3c2)S1 | – | 10.2 µM (active)
CCc1ccc(C=C2SC(=S)NC2=O)cc1 | 76.5% | –
O=C(CCN1CCN(C(=O)OCc2cc(Cl)cc(Cl)c2)CC1)c1ccc2[nH]c(=O)oc2c1 | 91.6% | –
C[C@@H]1CCN(C(=O)CC#N)C[C@H]1N(C)c1ncnc2[nH]ccc12 | 86% | –
CC(C)(C)COc1ccc(-n2cc(C(=O)O)cn2)cc1C#N | 102% | –
CC1(C)CCC(CN2CCN(c3ccc(C(=O)NS(=O)(=O)c4ccc(NCC5CCOCC5)c([N+](=O)[O-])c4)c(Oc4cnc5[nH]ccc5c4)c3)CC2)=C(c2ccc(Cl)cc2)C1 | – | 23.5 µM (active)
CC(C)(C)OC(=O)N[C@H]1CCCCCC=C[C@@H]2C[C@@]2(C(=O)NS(=O)(=O)C2CC2)NC(=O)[C@@H]2C[C@@H](OC(=O)N3Cc4cccc(F)c4C3)CN2C1=O | 105% | –
COc1cc(O)c2c(c1)C(=O)c1cc(C)cc(O)c1C2=O | 92.5% [at 23.2 µM] | –
CNC1CCC(N(Cc2cccc(-c3ccncc3)c2)C(=O)c2sc3c(F)ccc(F)c3c2Cl)CC1 (stereo not given) | – | 16.6 µM (active)
COCCOC(=O)C1=C(C)NC2=C(C(=O)CC(c3ccccc3OC)C2)C1c1cccc(O)c1 (stereo not given) | – | 10.5 µM (active)
CC(C)(C)NC(=O)Nc1cccc(Nc2ncc(F)c(NC(C)(C)CO)n2)c1 | – | 10.5 µM (active)
CCc1ccc(OCc2ccccc2C(=O)Nc2ccc3nc(C)cc(N)c3c2)cc1 | – | 7.43 µM (active)
Clc1ccc(-c2nc3sccn3c2C=NOCc2ccc(Cl)c(Cl)c2)cc1 | 100% | –
